Experimental data published in PubChem BioAssay.

These molecules were tested on Inhibin beta A chain (activin A) (assay: INHBA (activin A) binders on microarrays, primary screen, biochemical, small-molecule microarray, 635 nm fluorescence scan (AID 1107;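 note: mouse activin A protein probed at 4.33 µg/mL on printed slides; score merges bound-protein fluorescence near 667 nm with spot signal-to-noise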)). Details: small-molecule microarray binding, higher = more signal.

Structure (SMILES)	composite z-score
O=C1C[C@H](c2ccccc2)[C@H](c2ccc(Br)cc2)O1	0.266
COC(=O)[C@H](C)NC(=O)CCC1CC(OC(=O)NCCc2ccc(F)cc2)CC2(CCCC(COC(=O)NCC3CCCCC3)O2)O1 (stereo not given in full)	0.0532
CN1CCc2nc(-c3ccccc3)c(-c3ccccc3)cc2C1	0.334
CC#CCOCCC=C1c2ccccc2[C@@H](OC)[C@@H]1C	-2.36
C#CCCCON=C1C[C@@H](O)[C@@H](O)[C@@H]2[C@@H]3C(=O)N(C[C@@H]4CCCO4)C(=O)[C@@H]3CC[C@H]12	-0.0374
O=C1[C@H]2[C@H]3[C@H](O)[C@H](O)CC(=NO[C@@H]4O[C@H](CO)[C@@H](O)[C@H](O)[C@H]4O)[C@H]3CC[C@H]2C(=O)N1c1ccc(F)cc1F	-1.81
CCCNC(=O)OC[C@H]1O[C@H](CCON=C2C[C@@H](O)[C@@H](O)[C@@H]3[C@@H]4C(=O)N(CC)C(=O)[C@@H]4CC[C@@H]23)C=C[C@@H]1Oc1ccc(OC)cc1	0.157
CC(C)=CCCC(C)=CCON=C1C[C@@H](O)[C@@H](O)[C@@H]2[C@@H]3C(=O)N(c4cccc(Oc5ccccc5)c4)C(=O)[C@@H]3CC[C@H]12	0.657
COc1ccc(OC[C@@H](CO)OC)cc1	0.512
COc1ccc(OC[C@H]2CN3[C@@H](CC[C@@H](C)[C@@H]3c3ccc(Br)cc3)C(=O)O2)cc1	0.607
Cc1ccc(S(=O)(=O)N[C@@H]2COC(=O)CC=C[C@@H](C)[C@H](NS(=O)(=O)c3ccc(C)cc3)COC(=O)[C@H](C)NC(=O)CC=C[C@H]2C)cc1	1.27
CC(C)CON=C1C[C@@H](O)[C@@H](O)[C@@H]2[C@@H]3C(=O)N(C(C)(C)C)C(=O)[C@@H]3CC[C@@H]12	0.418
CCOC(=O)CCN1C(=O)[C@H]2[C@H]3[C@H](O)[C@H](O)CC(=O)[C@@H]3CC[C@H]2C1=O	-0.37
CCOC(=O)[C@H](CC(C)C)NC(=O)CCC1CC(OC(=O)NCc2ccc3c(c2)OCO3)CC2(CCCC(COC(=O)NCCC(C)C)O2)O1 (stereo not given in full)	0.16

The molecules below were run on Human papillomavirus type 1a protein E7 (residues 44-93) (assay: HPV1a E7 fragment binders on microarrays, primary screen, biochemical, small-molecule microarray, residues 44-93, 635 nm fluorescence (AID 1108;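 note: E7 fragment applied at 1 µg/mL in TBST for 1 h at 4 C; score combines spot fluorescence with its signal to noise ratio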)). Details: small-molecule microarray binding, fluorescence 635 nm; higher = more signal.

Structure (SMILES)	composite z-score
O=C1C[C@@H](O)[C@@H](O)[C@@H]2[C@@H]3C(=O)N(c4ccc(F)cc4F)C(=O)[C@@H]3CC[C@H]12	0.473
Cc1cc(C)c(-c2cc([C@H](C)ON=C[C@@H](C)[C@H](OCc3ccccc3)C(C)C)on2)c(C)c1	-1.42
CCN1C(=O)[C@H]2[C@H]3[C@H](O)[C@H](O)CC(=NOCC=C(C)CCC=C(C)C)[C@@H]3CC[C@H]2C1=O	0.57
CC(CCC(=O)OC[C@H]1O[C@H](C#Cc2ccccc2)C=C[C@@H]1Oc1ccc(C)cc1)=NOC[C@@H](C)[C@H](OCc1ccccc1)C(C)C	-1.89
CCOC(=O)CCN1C(=O)[C@H]2[C@H]3[C@H](O)[C@H](O)CC(=NO[C@@H]4O[C@H](CO)[C@@H](O)[C@H](O)[C@H]4O)[C@H]3CC[C@H]2C1=O	0.0713
CC1(C)O[C@H]2OC([C@H](O)CON3C(=O)c4ccccc4C3=O)[C@H](O)[C@H]2O1 (stereo not given in full)	-0.0928
CC(CCN1CCc2nc(-c3ccccc3)c(-c3ccccc3)cc2C1)=NO[C@H](C)c1cn([C@H](CO)Cc2ccccc2)nn1	-0.93
CON=C(C)CCN1CCCc2nc(C)c(C)cc21	0.365
CC(=O)OC[C@H]1O[C@@H](ON=C(C)CCC(=O)OC[C@H]2O[C@H](C#Cc3ccccc3)C=C[C@@H]2Oc2ccc(C)cc2)[C@H](OC(C)=O)[C@@H](OC(C)=O)[C@@H]1OC(C)=O	1.18
CCN1C(=O)[C@H]2[C@H]3[C@H](O)[C@H](O)CC(=NO[C@H](C)c4cn([C@H](CO)Cc5ccccc5)nn4)[C@@H]3CC[C@H]2C1=O	0.485
CC(=O)OC[C@H]1O[C@@H](ON=C(C)C)[C@H](OC(C)=O)[C@@H](OC(C)=O)[C@@H]1OC(C)=O	-2.02
CC(C)CON=C1C[C@@H](O)[C@@H](O)[C@@H]2[C@@H]3C(=O)N(c4ccc(F)cc4F)C(=O)[C@@H]3CC[C@@H]12	0.463
C=C(C)C(=O)OC[C@H]1CN2[C@@H](CC[C@@H](C)[C@@H]2c2ccc(Br)cc2)C(=O)O1	0.33
CC(CCN1CCCc2nc(C)c(C)cc21)=NOC[C@@H](O)COCc1ccco1	-2.03
O=C1C=C[C@@H](O)[C@@H]2[C@@H]3C(=O)N(Cc4ccc5c(c4)OCO5)C(=O)[C@@H]3CC[C@@H]12	0.701
CC(C)(C)N1C(=O)[C@H]2[C@H]3[C@H](O)[C@H](O)CC(=NOC[C@@H](O)COCc4ccco4)[C@@H]3CC[C@H]2C1=O	-0.266
C=CC[C@@H]1C=CC(ON=C(C)C)[C@@H](CO)O1 (stereo not given in full)	-1.17
CCC1=NOC(CCC2CC(OC(=O)NCc3cccc4c3OCO4)CC3(CCCC(COC(=O)NCCc4ccc(Cl)cc4)O3)O2)C1 (stereo not given)	0.916

Structure (SMILES)	composite z-score
C#CCCCON=C1C[C@@H](O)[C@@H](O)[C@@H]2[C@@H]3C(=O)N(C4CCCCC4)C(=O)[C@@H]3CC[C@@H]12	0.428
CC(=O)OC[C@H]1O[C@H](CC=NOC[C@@H](O)COCc2ccco2)C=C[C@@H]1OC(C)=O	-0.646
CC(C)=NOC(C)CN1CCCc2nc(C)c(C)cc21 (stereo not given)	1.17
CCOC(=O)[C@H](Cc1ccccc1)NC(=O)CCC1CC(OC(=O)NCc2cccc3ccccc23)CC2(CCCC(COC(=O)NCC3CCCCC3)O2)O1 (stereo not given in full)	1.33
O=C1C[C@H](c2ccccc2)[C@H](c2ccc(Br)cc2)O1	0.12
COC(=O)[C@H](C)NC(=O)CCC1CC(OC(=O)NCCc2ccc(F)cc2)CC2(CCCC(COC(=O)NCC3CCCCC3)O2)O1 (stereo not given in full)	1.39
CN1CCc2nc(-c3ccccc3)c(-c3ccccc3)cc2C1	0.321
CC#CCOCCC=C1c2ccccc2[C@@H](OC)[C@@H]1C	-1.14
C#CCCCON=C1C[C@@H](O)[C@@H](O)[C@@H]2[C@@H]3C(=O)N(C[C@@H]4CCCO4)C(=O)[C@@H]3CC[C@H]12	0.592
O=C1[C@H]2[C@H]3[C@H](O)[C@H](O)CC(=NO[C@@H]4O[C@H](CO)[C@@H](O)[C@H](O)[C@H]4O)[C@H]3CC[C@H]2C(=O)N1c1ccc(F)cc1F	0.491
CCCNC(=O)OC[C@H]1O[C@H](CCON=C2C[C@@H](O)[C@@H](O)[C@@H]3[C@@H]4C(=O)N(CC)C(=O)[C@@H]4CC[C@@H]23)C=C[C@@H]1Oc1ccc(OC)cc1	0.938
CC(C)=CCCC(C)=CCON=C1C[C@@H](O)[C@@H](O)[C@@H]2[C@@H]3C(=O)N(c4cccc(Oc5ccccc5)c4)C(=O)[C@@H]3CC[C@H]12	1.32
COc1ccc(OC[C@@H](CO)OC)cc1	0.0047
COc1ccc(OC[C@H]2CN3[C@@H](CC[C@@H](C)[C@@H]3c3ccc(Br)cc3)C(=O)O2)cc1	0.191
Cc1ccc(S(=O)(=O)N[C@@H]2COC(=O)CC=C[C@@H](C)[C@H](NS(=O)(=O)c3ccc(C)cc3)COC(=O)[C@H](C)NC(=O)CC=C[C@H]2C)cc1	-1.64
CC(C)CON=C1C[C@@H](O)[C@@H](O)[C@@H]2[C@@H]3C(=O)N(C(C)(C)C)C(=O)[C@@H]3CC[C@@H]12	-0.219
CCOC(=O)CCN1C(=O)[C@H]2[C@H]3[C@H](O)[C@H](O)CC(=O)[C@@H]3CC[C@H]2C1=O	0.555
CCOC(=O)[C@H](CC(C)C)NC(=O)CCC1CC(OC(=O)NCc2ccc3c(c2)OCO3)CC2(CCCC(COC(=O)NCCC(C)C)O2)O1 (stereo not given in full)	-0.527
